Bioassay records (PubChem)
An excerpt weighted towards active compounds, which were near 3.2% of everything screened.
FBPA coupling cs – coupling enzyme interference in Giardia aldolase counter-screen | coupling enzyme system counterscreen, AmpLite Red fluorescence | activity change, negative = inhibition, % at 58.2 µM, hits read low | 0.67% of 290,000 active; in the data active = activity change below about -30%
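First, compound is pin-transferred into glyceraldehyde-3-phosphate coupling-enzyme reagent at 57.5 uM final and held 10 min at RT. Next, substrate, coupling system and AmpLite Red are added. After 20 min RT, fluorescence (525/598 nm) is read.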
GALK inh – blocks human galactokinase activity. AID 1868. Purified GALK, Kinase-Glo residual ATP luminescence. 0.007% of 270,000 active. P51570. Potency, µM (series often up to 57.5 µM), actives largely listed as inhibitors
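Luminescence from leftover ATP (Ultra-Glo luciferase/luciferin) served as read-out after a 1 h room-temperature reaction of 5 nM GALK with 35 uM ATP and 100 uM galactose.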
USP1 inh – USP1/UAF1 (human) deubiquitinase inhibition; recombinant USP1/UAF1, Ub-Rhodamine cleavage fluorescence; Potency, µM (series often up to 57.1 µM), usual class: inhibitors; 0.23% of 390,000 active; also: nearly all actives have a fitted effect of over 60% in size
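1 nM enzyme complex + cpd, 15 min RT; start with Ub-Rho 150nM final; kinetic fluorescence ex 480/em 540, 6 reads q60 s. Buffer 50mM HEPES pH 7.8, 0.5mM EDTA, 0.1 mg/ml BSA, 1mM TCEP, 0.01% Tween-20.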
VDR inhibitor – inhibitors of human vitamin D receptor; VDR-SRC2-3 peptide fluorescence polarization, 2 h; Potency, µM, actives largely listed as inhibitors; 0.93% of 400,000 active; AID 504847
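After 23 nl compound addition and a short centrifugation, plates sat for 2 hours at ambient temperature; polarization of fluorescence then indicated loss of VDR binding to peptide SRC2-3.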
USP2a block – blocks human ubiquitin-specific protease USP2a | O75604 | USP2 core, Ub-CHOP2 coupled fluorogenic reporter, 485/531 | Potency, µM (top dose mostly 38.3 µM), most hits filed as inhibitors | 0.01% of 330,000 active | AID 463254
Target sequence (O75604 whole entry, looked up): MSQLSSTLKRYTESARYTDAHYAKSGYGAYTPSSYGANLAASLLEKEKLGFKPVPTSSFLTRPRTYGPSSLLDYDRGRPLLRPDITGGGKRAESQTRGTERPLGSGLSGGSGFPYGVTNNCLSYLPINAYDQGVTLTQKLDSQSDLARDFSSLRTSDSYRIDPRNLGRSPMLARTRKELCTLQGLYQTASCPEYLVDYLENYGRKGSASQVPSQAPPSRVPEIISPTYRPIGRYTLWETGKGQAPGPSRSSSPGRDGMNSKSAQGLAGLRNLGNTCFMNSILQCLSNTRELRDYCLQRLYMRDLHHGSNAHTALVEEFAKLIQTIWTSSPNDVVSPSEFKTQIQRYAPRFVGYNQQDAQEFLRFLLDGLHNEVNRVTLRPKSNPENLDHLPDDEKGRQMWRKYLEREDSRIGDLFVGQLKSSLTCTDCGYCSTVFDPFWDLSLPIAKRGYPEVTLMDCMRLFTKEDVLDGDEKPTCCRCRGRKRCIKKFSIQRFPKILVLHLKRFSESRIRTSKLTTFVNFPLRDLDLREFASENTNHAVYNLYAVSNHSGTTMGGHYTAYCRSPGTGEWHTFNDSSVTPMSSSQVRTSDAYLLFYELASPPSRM
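USP2 core (10nM final) preincubated 30min RT with compound in 20mM Tris-HCl pH 8.0, 2mM CaCl2, 2mM beta-mercaptoethanol, 0.05% CHAPS; 25nM Ub-CHOP2 plus 25nM reporter substrate added, fluorescence (Ex485/Em531) read after 60min.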
PLK1 PBD inh – inhibitors of human PLK1 polo-box domain binding; P53350; Plk1 PBD binding of FITC phosphopeptide, fluorescence polarization; Potency, µM, most hits filed as inhibitors; 2.8% of 360,000 active; also: series mostly up to about 57 µM; nearly all actives have a fitted effect of over 65% in size
TbPYK inh – confirmation of Trypanosoma brucei pyruvate kinase inhibitors; shares compounds with PLK1 PBD inh; 67% of 890 active; AID 720569; recombinant TbPYK, Kinase-Glo ATP luminescence; Potency, µM (highest dose often 76.9 µM), actives largely listed as inhibitors; also: nearly all actives have a fitted effect of over 70% in size
TbPYK ADP-Glo – inhibits T. brucei pyruvate kinase in orthogonal ADP-Glo assay | shares compounds with PLK1 PBD inh | recombinant TbPYK, ADP-Glo luminescence, 60 min | Potency, µM (highest dose often 76.9 µM), most hits filed as inhibitors | 62% of 890 active | AID 720584; also: nearly all actives have a fitted effect of over 75% in size
A number is an active result; – = inactive; ? = inconclusive; · = no result given. Unless noted, calls follow the shape of the dose curve; as a rule, active = well fitted curve in the direction sought with a large enough effect; inconclusive = small, poorly fitted or top-dose-only effect, or another doubt; inactive = no such curve, though single readings can be large; an effect the other way counts as inactive or inconclusive.

SMILES	FBPA coupling cs	GALK inh	USP1 inh	VDR inhibitor	USP2a block	PLK1 PBD inh	TbPYK inh	TbPYK ADP-Glo
CCOc1ccc(-n2c(SCc3ccc([N+](=O)[O-])cc3)nnc2-c2ccccc2)cc1	–	–	–	–	–	–	11.2µM	8.91µM
Cc1ccc(/C=C/C(=O)Nc2cccc3ncccc23)o1	–	–	–	–	–	?	?	?
O=C(CSc1nc2[nH]ncc2c(=O)[nH]1)NCc1ccccc1	–	–	–	–	–	–	·	·
Nc1ccc(S(=O)(=O)c2cc(O)c3ccccc3c2O)cc1	·	·	?	?	·	2.67µM	12.6µM	31.6µM
CN1C(=CC=C2C=C(I)C(=O)C(I)=C2)C(C)(C)c2ccccc21	–	–	–	–	–	–	?	–
COc1ccc(N(C(=O)c2cc(OC)c(OC)c(OC)c2)S(=O)(=O)c2ccc(C)cc2)cc1	·	·	–	–	·	·	·	·
O=C1C(c2cc(=O)c3ccccc3[nH]2)=C(O)c2ccccc21	–	–	–	–	–	–	2.8µM	7.1µM
Cn1nnnc1Sc1ncnc2scc(-c3ccccc3C(F)(F)F)c12	·	·	·	–	–	·	12.6µM	28.2µM
O=C(O)c1cccc(S(=O)(=O)N(Cc2ccccc2)c2ccccc2Cl)c1	–	–	–	–	–	–	·	·
N#C/C(=C/c1ccc(N2CCCCCC2)o1)c1ccc(Cl)cc1	–	–	?	22µM	–	–	?	35µM
O=C(CN(c1ccccc1)S(=O)(=O)c1ccc(F)cc1)NC1CCCCCC1	·	–	–	–	–	–	·	·
CCN=c1scc(C)n1/N=C/c1cc(Br)c(O)c(OC)c1	–	–	–	–	–	–	·	·
COc1cc(OC)c(C2CC(=O)N3CN(c4ccc(C)cc4)CSC3=C2C#N)cc1OC (stereo unspecified)	-31	–	–	45µM	–	21µM	1.4µM	1.3µM
FC(F)(F)Oc1ccc(Nc2nc(N3CCOCC3)nc(N3CCOCC3)n2)cc1	·	–	–	?	–	4.74µM	–	–
Cc1nc(NC(=O)c2ccc(OCC(C)C)cc2)sc1Cc1ccc2c(c1)OCO2	–	–	–	–	–	–	·	·
CCCOC(=O)c1c(NC(=O)/C=C/c2cnn(C)c2C)sc(C(=O)OCC)c1C	–	–	–	–	–	–	·	·
Cc1cc(C(=O)OCC(=O)NCc2cccs2)ccc1[N+](=O)[O-]	·	·	–	–	–	–	·	·
COc1ccc(C(c2nnnn2Cc2ccc(F)cc2)N2CCN(c3ccc(OC)cc3)CC2)cc1 (stereo unspecified)	–	–	–	–	–	–	·	·
Cc1ccc2oc(Nc3nc(C)c(C)c(C)n3)nc2c1	–	–	–	–	–	–	·	·
CCc1cccc(NC(=O)CSC2=NS(=O)(=O)c3ccccc32)c1	–	–	–	13µM	–	11µM	18µM	18µM
O=C(NCc1ccc(F)cc1)C1CCN(S(=O)(=O)c2ccc(N3CCCC3=O)cc2)CC1	·	·	–	·	·	–	·	·
Cc1cc(C)c(NC(=O)CCCOC(=O)C2=COCCO2)c(C)c1	–	–	–	–	–	–	·	·
CCc1ccc(C2CC(=O)N3CN(c4ccccc4)CSC3=C2C#N)cc1 (stereo unspecified)	–	–	–	16µM	–	21µM	3.5µM	4µM
COC(=O)CCCC1=CC2=CC(=O)C(C)(OC(=O)c3cccs3)C(=O)C2=CO1 (stereo unspecified)	–	·	·	–	·	·	·	·
CCCCC(=O)N(Cc1ccc2c(c1)OCO2)Cc1nc2ccccc2c(=O)[nH]1	–	–	–	?	–	6.7µM	–	–
SMILES	FBPA coupling cs	GALK inh	USP1 inh	VDR inhibitor	USP2a block	PLK1 PBD inh	TbPYK inh	TbPYK ADP-Glo
NC(=O)CN1C(=O)/C(=c2\sc3nc(=O)c(Cc4ccccc4)nn3c2=O)c2ccccc21	–	–	–	?	–	6µM	28µM	16µM
Cc1ccc(C(=S)N2CCN(Cc3ccccc3)CC2)cc1	–	–	–	?	–	8.4µM	8.9µM	13µM
Cc1nc2sc(C(=O)O)c(N)c2c2c1COC(C)(C)C2	–	–	–	?	–	?	?	18µM
COc1cc2c3nnc(-c4ccc(F)cc4)c-3cn(Cc3cccc(F)c3)c2cc1OC	–	–	?	–	–	?	·	·
COc1c(C)cc(C(=O)C2CCCN(S(=O)(=O)N(C)C)C2)cc1C (stereo unspecified)	–	–	–	–	–	–	·	·
COc1cccc([C@@H]2Oc3ccc(Br)cc3C(=O)[C@H]2OC(=O)N[C@H](C)C2CCCCC2)c1	–	·	·	–	·	·	·	·
